From PubChem BioAssay AID1259376 (The Scripps Research Institute Molecular Screening Center, 2018)
The whole screen tested about 4,700 compounds, of which about 360 (7.7%) were called active. Shown is part of a subset that was picked to be rich in actives. A number with no mark means an inactive call.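 How the source made its calls: active means inhibition above a cutoff derived from the DMSO control wells (cut at about 30% in these data); inactive means the rest.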

Assay: AlphaScreen optical interference compounds, counter-screen for MITF inhibitor project, biochemical, triplicate (AID 1259376)
Details: LysRS AlphaScreen counterscreen, signal interference, at 2.6 µM, stronger effect = higher value

| SMILES | inhibition |
| --- | --- |
| COc1ccccc1CN1CCN(C(=O)Cc2ccccc2)CC1 | 7.15% |
| COc1ccc(CN2CCN(C(C)C)CC2)cc1 | 10.5% |
| COc1cccc(CN2CCN(Cc3ccccc3F)CC2)c1 | 16.6% |
| CCN1CCc2nc3ccccc3c(C(=O)O)c2C1 | 4.31% |
| COc1cc(NC(=O)CCc2nc(C3=CCN(C)CC3)no2)cc(OC)c1OC | 34.2% (active) |
